Screening data as filed in PubChem.
The list is not random: actives were taken first. Their share in the collection is about 2.9%.
SMARCA2 act: increases SMARCA2 function in MMTV reporter cells. MG213 cells, MMTV-luciferase reporter, dexamethasone, overnight. activation, % at 9.1 µM. actives 1% (n = 370,000); in the data active means activation above about 7.8%;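 further: 0% = vehicle wells and 100% = reference activator wells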
GAA850 FXN act: increases GAA850 frataxin promoter reporter activity; HEK293 lucGAA850 FXN promoter luciferase reporter, 24 h; percent of 10 µM SAHA response; activation, % at 6 µM; actives 0.56% (n = 360,000); AID 540364;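 active means activation above the average of all compounds screened plus 3 SD, cutoff fixed separately per campaign, cut at about 7.5% in these data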;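 further: 0% = DMSO wells and 100% = 10 µM SAHA wells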
FAS TE block: inhibitors of human fatty acid synthase thioesterase domain; P49327; recombinant FAS-TE, OMFH fluorogenic substrate, fluorescence endpoint; inhibition, % at 15 µM; actives 0.67% (n = 360,000); AID 602261;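 active means compounds whose normalised, plate-corrected inhibition of enzyme fluorescence in the single-dose primary screen is 50% or more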;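 further: 0% = DMSO with enzyme and 100% = substrate without enzyme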
proKLK7 act: activators of human kallikrein-7 zymogen; P49862; activation, % at 7 µM; actives 0.9% (n = 370,000); purified proKLK7, EDANS-DABCYL substrate fluorescence; 100% is mature enzyme control, 0% vehicle; AID 652039;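 active means activation above the mean of all tested compounds plus 3 SD, computed per campaign excluding outliers beyond control limits, cut at about 13% in these data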
FAS-TE conf: FAS thioesterase (human) inhibition, confirmation. recombinant FAS-TE, OMFH fluorogenic substrate, fluorescence. actives 45% (n = 2,300). inhibition, % at 15 µM. AID 624325. shares compounds with FAS TE block;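 active means compounds inhibiting the enzyme by at least 50% at 15 µM in any one of the replicates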;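 further: 0% = enzyme with DMSO only and 100% = wells lacking enzyme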
SMARCA2 conf: SMARCA2 activation, confirmation screen | AID 652260 | shares compounds with SMARCA2 act | actives 30% (n = 3,500) | MG213 cells, MMTV-luciferase with dexamethasone, luminescence, overnight; MG213 cells expressing E1A, Rb sequestered; DMSO wells 0%, reference activator 100% | activation, % at 9.1 µM;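 active means activation above its plate's cutoff, the mean activation of tested wells plus 3 SD, cut at about 7.9% in these data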
VP16 Luc act: counter-screen for SMARCA2 activators: GAL4-VP16 luciferase reporter activation | HEK293 GAL4-VP16 pG5luc reporter, luciferase luminescence; scaled: DMSO wells 0%, SAHA wells 100% | actives 41% (n = 3,500) | shares compounds with SMARCA2 act | activation, % at 9.1 µM;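 active means activation above the solvent-only control well mean plus 3 SD, averaged across control plates, cut at about 5.2% in these data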
Numbers without * were called inactive; nt = no result given.

SMILES	SMARCA2 act	GAA850 FXN act	FAS TE block	proKLK7 act	FAS-TE conf	others
CC1CCN(S(=O)(=O)c2ccc(NC(=O)N3c4ccccc4Sc4ccccc43)cc2)CC1	-2.1	-1.1	61.9*	-0.5	15.4
Cc1cc(C)cc(OCC(C)CN2CCC(C(O)(c3ccccc3)c3ccccc3)CC2)c1 (stereo unspecified)	-5.1	nt	nt	-0.2	nt
CCN(CC)CCSc1nc2c([nH]1)c(=S)n(C)c(=O)n2C	-3.0	2.1	-4.6	5.0	nt
CC(C)(C)N=C1NN=C(c2cc3ccccc3o2)CS1	-0.3	-1.2	-9.0	-1.0	nt
N#CC1=C(N)Oc2cc(O)c(Cl)cc2C1c1cccnc1 (stereo unspecified)	-2.0	0.6	-4.6	3.9	nt
COc1ccc2cc3cc(C(=O)N4CCCC(C)C4)oc3nc2c1 (stereo unspecified)	8.8*	4.9	71.1*	-0.3	70.8*	SMARCA2 conf=3.3;VP16 Luc act=9.2*
Cc1c(C(=O)OCCOc2ccc(Br)cc2)sc(=S)n1C	-2.6	-0.1	69.0*	0.1	62.8*
CC(=O)Nc1nc(-c2ccc3c(c2)CCN3S(C)(=O)=O)cs1	5.0	5.3	-2.4	-0.2	nt
CCOC1=C2CN(S(=O)(=O)c3ccc(C)cc3)[C@H](c3cccc(Cl)c3)C[C@H]2[C@H]2C(=O)N(c3ccccc3)C(=O)[C@H]2C1	-3.1	nt	81.1*	0.4	18.9
COc1ccc(C(=O)Oc2c(CN3CCOCC3)cc(Cl)c3cccnc23)cc1OC	-1.1	nt	nt	0.0	nt
Fc1cccc(NC(=S)NCc2ccccc2Cl)c1	-5.7	0.3	14.9	0.1	nt
CS(=O)(=O)N1CCc2cc(-c3csc(NC(=O)Cc4cccs4)n3)ccc21	-5.1	-4.7	62.0*	0.2	29.1*
Cc1ccc(-n2ncc3c(NCc4ccccn4)ncnc32)c(C)c1	-3.6	-0.9	-0.4	0.1	nt
CCC1=NN(C(=O)c2cccc(Br)c2)C(O)(c2ccc(Br)cc2)C1 (stereo unspecified)	7.4	3.0	51.9*	-0.9	47.1
COc1ccccc1CNC(=O)c1cc(S(=O)(=O)N2CCN(c3ccccc3)CC2)ccc1Cl	-1.0	-1.6	65.4*	0.3	25.2
O=C(NCCN1C(=O)S/C(=C\c2ccccc2F)C1=O)C1CCN(S(=O)(=O)c2cccs2)CC1	-0.9	-1.5	61.4*	0.4	9.1
O=C(COc1ccccc1)Nc1nc(-c2ccc(S(=O)(=O)N3CCOCC3)cc2)cs1	-2.1	-3.6	85.5*	-1.3	57.9*
Cc1c(NC(=O)c2cccc(NC(=O)Cc3ccc(Cl)cc3)c2)c(=O)n(-c2ccccc2)n1C	-1.3	1.1	-0.5	-0.4	nt
N#Cc1ccccc1OCC(=O)Nc1cccc(S(=O)(=O)N2CCCC2)c1	0.6	0.4	8.7	-0.3	nt
O=C1C2ON(c3ccccc3)C(c3cccnc3)C2C(=O)N1c1ccc(Cl)c(Cl)c1 (stereo unspecified)	-0.7	1.8	60.2*	-0.1	60.4*
CCCS(=O)(=O)N1CCN(c2ccccc2F)CC1	2.4	-0.8	-1.9	-0.7	nt
COc1ccccc1/C=C(\NC(=O)c1ccc(OC)c(OC)c1)C(=O)Nc1cccc([N+](=O)[O-])c1	-0.3	-0.8	87.8*	0.5	43.7*
Cc1ccc(S(=O)(=O)N(C(=O)c2ccncc2)c2ccc(OC(=O)c3ccncc3)c3ccccc23)cc1	-4.1	3.6	56.9*	1.0	5.0
O=C(COC(=O)c1cc([N+](=O)[O-])ccc1N1CCOCC1)Nc1c(Cl)cccc1C(F)(F)F	-2.7	-0.2	65.3*	0.1	62.4*
CN1CCN(C(=O)c2cccn(Cc3cccc(Cl)c3)c2=O)CC1	-1.7	1.0	-4.1	0.4	nt
SMILES	SMARCA2 act	GAA850 FXN act	FAS TE block	proKLK7 act	FAS-TE conf	others
CC1CCN(CCCNc2cc(NCCO)c([N+](=O)[O-])c3nonc23)CC1	-1.6	-1.5	-1.1	0.0	nt
O=[N+]([O-])c1cc(/C=N/OCc2c(Cl)cccc2Cl)ccc1N1CCOCC1	-1.9	6.9	30.0	0.6	nt
COC(=O)[C@@H]1[C@H]2C[C@H]3c4[nH]c5ccccc5c4CCN3C[C@@H]2CC[C@@H]1O	-3.5	-1.3	1.0	-0.2	nt
O=C(NCCCN1CCCC1=O)Nc1ccc(Cl)cc1Cl	-0.6	2.8	-5.9	-0.4	nt
Cc1cccc(NNC(=O)C(=O)NNc2cccc(C)c2)c1	-2.8	3.0	-0.3	-0.2	nt
CCn1c(Cl)c(C=O)s/c1=N\S(=O)(=O)c1ccccc1	-12.4	-15.9	75.6*	0.1	32.8
CCOc1cc(NC(=S)NCC2CCCO2)c(OCC)cc1NC(=O)c1ccc(F)cc1 (stereo unspecified)	3.2	2.7	11.9	-0.3	nt
CN(C)c1cccc2c(S(=O)(=O)Nc3ccccn3)cccc12	-1.6	-1.5	-3.4	-130.9	nt
CCn1c(=O)cc(N2CCOCC2)[nH]c1=O	-0.5	0.7	3.8	0.8	nt
Cc1onc(-c2ccccc2)c1C(=O)OCc1nnc(-c2ccccc2)o1	-1.4	0.3	16.8	0.0	nt
Cc1cccn2c(=O)c(/C=C(\C#N)S(=O)(=O)c3ccccc3)c(N3CCN(c4ccccc4)CC3)nc12	-3.8	3.0	66.1*	0.2	0.2
CCOC1=C2CN(S(=O)(=O)c3ccc(C)cc3)[C@@H](c3cccc4ccccc34)C[C@H]2[C@H]2C(=O)N(c3ccccc3)C(=O)[C@H]2C1	-0.4	nt	87.7*	0.6	6.0
Cc1ccccc1-n1c(SCC(=O)N/N=C/C=C/c2ccccc2[N+](=O)[O-])nc2ccccc2c1=O	-3.2	1.1	79.4*	-0.5	27.1
COc1ccc(S(=O)(=O)N2CCOCC2)cc1C(=O)Nc1ccc(N2CCCCCC2)cc1	-2.7	2.4	62.0*	-1.1	23.3
O=C(COC(=O)c1cc([N+](=O)[O-])ccc1N1CCOCC1)Nc1ncc(Cl)cc1Cl	3.1	0.9	54.5*	0.8	71.4*
CCOC(=O)/C(C#N)=C/c1c(N2CCN(Cc3ccc4c(c3)OCO4)CC2)nc2c(C)cccn2c1=O	-2.0	2.2	50.8*	0.1	-0.1
N#CC(C#N)=C1SC(=Nc2ccccc2)C(=Nc2ccccc2)N1c1ccccc1	13.8*	4.1	56.8*	0.6	37.0	SMARCA2 conf=-2.6;VP16 Luc act=4.2
COc1ccc(-c2cnnn2-c2ccc(NC(=O)c3ccc(S(=O)(=O)N4CCCCC4)cc3)cc2)cc1OC	2.0	6.7	87.5*	-2.3	5.8
